Source: PubChem BioAssay
For part of these data: Potency and affinity values are given separately. Activity calls are given as the source filed them.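 The calls were made as follows, unless noted: active = primary screen hit whose calcium fluorescence ratio, in both repeats, exceeds the weak agonist control mean by 3 SD; inactive = the rest.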

Key:
[1] = tested on: TRPC4 beta (transient receptor potential cation channel C4), mouse; experiment: activators of mouse TRPC4 channel, confirmation, cell-based, Fluo4 calcium, HEK293 TRPC4beta/mu-opioid, duplicates, 10 µM (AID 2426;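 active = fluorescence ratio normalized to control raised more than 50% in primary screen plus both repeat runs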;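 as to activation: percent rise of integrated ratio over buffer wells lacking compound which define 0%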); settings: Fluo4 calcium fluorescence, at 10 µM; active compounds read high
[2] = tested on: transient receptor potential cation channel C4 beta (TRPC4), mouse; experiment: activators of mouse TRPC4 channel, confirmation, cell-based, second round, Fluo4, HEK293 TRPC4beta/mu-opioid, 1 µM (AID 2461;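 active = primary screen active and over 50% activation in each of two duplicate runs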;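 as to activation: 0% = wells without test compound as baseline of integrated fluorescence ratio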); settings: Fluo4 calcium fluorescence, at 1 µM; active compounds read high
[3] = tested on: TRPC4 (transient receptor potential cation channel C4 beta), mouse; experiment: positive allosteric modulators of mouse TRPC4, confirmation, cell-based, second round, Fluo-4, HEK293 TRPC4beta/mu-opioid, 1 µM (AID 2554;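 active = primary screen hit whose fluorescence ratio, in both repeats, exceeds the weak agonist control mean by 3 SD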); settings: DAMGO EC20, Fluo-4 calcium flux, at 1 µM; active compounds read high
[4] = tested on: TRPC4 beta (transient receptor potential cation channel C4), mouse; experiment: positive allosteric modulators of mouse TRPC4, confirmation, cell-based, Fluo-4, HEK293 TRPC4beta/mu-opioid (AID 2555); settings: DAMGO EC20, Fluo-4 calcium flux, at 10 µM; active compounds read high
[5] = molecular target: Short transient receptor potential channel 4 (Mus musculus) (UniProt Q9QUQ5); experiment: inhibitors of mouse TRPC4 channel, confirmation, cell-based, Fluo4, HEK293 TRPC4beta/mu-opioid (AID 2636;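 active = calcium signal cut by more than 3 SD below the full-agonist control yet still positive, in both repeats and the earlier primary screen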); settings: DAMGO, Fluo4 calcium flux, at 10 µM; active compounds read high
[6] = molecular target: Short transient receptor potential channel 4 (Mus musculus) (UniProt Q9QUQ5); experiment: inhibitors of mouse TRPC4 channel, confirmation, cell-based, second round, Fluo4, HEK293 TRPC4beta/mu-opioid, 1 µM (AID 2637;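 active = calcium signal ratio cut to more than 3 SD under the fully stimulated control mean yet still positive, in both repeats and the primary screen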); settings: Fluo4 calcium flux, DAMGO, at 1 µM; active compounds read high
[7] = molecular target: Short transient receptor potential channel 4 (Mus musculus) (UniProt Q9QUQ5); experiment: TRPC4 positive allosteric modulators, dose response, cell-based, HEK293 TRPC4/mu-opioid, Fluo-4 calcium, EC20 DAMGO (AID 434941;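 active = earlier screen potentiator hit that boosts the TRPC4 ion channel at some dose, with a dose response; inactive = no potentiation, no dose response, or not a prior hit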;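 also: calcium entry triggered by an EC20 dose of DAMGO at the co-expressed mu-opioid receptor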)
[8] = molecular target: Short transient receptor potential channel 4 (Mus musculus) (UniProt Q9QUQ5); experiment: mouse TRPC4 channel inhibitors, dose response, cell-based, HEK293 TRPC4/mu-opioid, Fluo-4 calcium (AID 434942;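 active = primary screen inhibitor hit that blocks the TRPC4 channel at some tested dose, yielding a dose curve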)
[9] = molecular target: Short transient receptor potential channel 6 (Mus musculus) (UniProt Q61143); experiment: inhibition of mouse TRPC6 channel, confirmation, selectivity assay for TRPC4 inhibitor project, cell-based, HEK293, membrane potential dye, duplicate (AID 434948;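 active = active in primary screen and both duplicates, each dropping signal beyond three positive-control SD with fluorescence still positive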); settings: HEK293 TRPC6, membrane potential dye fluorescence, at 10 µM, stimulated with maximal-effect acetylcholine; active compounds read high
[10] = molecular target: Short transient receptor potential channel 6 (Mus musculus) (UniProt Q61143); experiment: activation of mouse TRPC6 channel, confirmation, selectivity assay for TRPC4 activator project, cell-based, HEK293, membrane potential dye, duplicate (AID 434950;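 active = membrane potential signal rise above negative control mean plus 3 SD in both duplicates, also active in the earlier TRPC4 screen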;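 as to activation: 0% = buffer only wells and 100% = acetylcholine maximal-effect wells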); settings: HEK293 TRPC6, membrane potential fluorescence, at 10 µM; active compounds read high
[11] = molecular target: Short transient receptor potential channel 6 (Mus musculus) (UniProt Q61143); experiment: TRPC6 potentiation by TRPC4 potentiator hits, confirmation, selectivity assay for TRPC4 potentiator project, HEK293 cells, membrane potential dye, duplicate (AID 434952;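 active = compound raising the membrane signal above positive-control mean plus 3 SD in both repeats, and a primary screen hit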); settings: HEK293 TRPC6, membrane potential dye fluorescence, at 10 µM, maximal acetylcholine added after compound; active compounds read high
[12] = molecular target: Short transient receptor potential channel 4 (Mus musculus) (UniProt Q9QUQ5); experiment: calcium flux activators in TRPC4/5HT1a cells, counter-screen for TRPC4 activator project, cell-based, second counter screen, HEK293 TRPC4/5HT1a, Fluo-4 (AID 434977;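 active = calcium signal rise above buffer-control mean plus 5 SD in both duplicates, and also a hit in the primary screen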;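 as to activation: plate controls were assay buffer for no effect and maximal serotonin response for full effect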); settings: Fluo-4 calcium flux, at 10 µM; active compounds read high
[13] = calcium flux inhibitors in TRPC4/5HT1a cells, confirmation, counter-screen for TRPC4 inhibitor project, cell-based, second counter screen, HEK293 TRPC4/5HT1a, Fluo-4 (AID 434978;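 active = primary screen active whose calcium signal fell more than 3 SD beyond the full-serotonin control mean in both duplicate plates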;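 also: serotonin given first at submaximal then at maximal dose after compound preincubation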); settings: Fluo-4 calcium flux, at 10 µM, serotonin added to trigger calcium flux; active compounds read high
[14] = tested on: TRPC4 (mouse), co-expressed with 5HT1a in HEK293; experiment: calcium flux potentiators in TRPC4/5HT1a cells, confirmation, counter-screen for TRPC4 potentiator project, cell-based, second counter screen, HEK293 TRPC4/5HT1a, Fluo-4 (AID 434979;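 active = signal rise over 3 SD above mean of control wells given weak agonist, in both repeats and first screen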); settings: Fluo-4 calcium flux, at 10 µM, serotonin added at its EC20 dose; active compounds read high
[15] = calcium flux activation in mu-opioid HEK293 cells, confirmation, counter-screen for TRPC4 activator project, cell-based, HEK293 mu-opioid receptor line (AID 449723;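 active = hit in primary screen, with calcium signal over 5 SD above buffer well mean in both duplicates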;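 also: counter screen cells carry the mu-opioid receptor alone and lack TRPC4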); settings: Fluo-4 calcium fluorescence, at 10 µM; active compounds read high
[16] = calcium flux enhancement in mu-opioid HEK293 cells, confirmation, counter-screen for TRPC4 allosteric potentiator project, cell-based, HEK293 mu-opioid receptor line (AID 449724;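 active = calcium signal rise more than 3 SD above the low-dose agonist control mean, in both duplicate plates and the primary screen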); settings: Fluo-4 calcium flux, at 10 µM, compound added before EC20 DAMGO stimulus; active compounds read high

Chain of Short transient receptor potential channel 4 (Mus musculus) (Q9QUQ5 whole entry, looked up): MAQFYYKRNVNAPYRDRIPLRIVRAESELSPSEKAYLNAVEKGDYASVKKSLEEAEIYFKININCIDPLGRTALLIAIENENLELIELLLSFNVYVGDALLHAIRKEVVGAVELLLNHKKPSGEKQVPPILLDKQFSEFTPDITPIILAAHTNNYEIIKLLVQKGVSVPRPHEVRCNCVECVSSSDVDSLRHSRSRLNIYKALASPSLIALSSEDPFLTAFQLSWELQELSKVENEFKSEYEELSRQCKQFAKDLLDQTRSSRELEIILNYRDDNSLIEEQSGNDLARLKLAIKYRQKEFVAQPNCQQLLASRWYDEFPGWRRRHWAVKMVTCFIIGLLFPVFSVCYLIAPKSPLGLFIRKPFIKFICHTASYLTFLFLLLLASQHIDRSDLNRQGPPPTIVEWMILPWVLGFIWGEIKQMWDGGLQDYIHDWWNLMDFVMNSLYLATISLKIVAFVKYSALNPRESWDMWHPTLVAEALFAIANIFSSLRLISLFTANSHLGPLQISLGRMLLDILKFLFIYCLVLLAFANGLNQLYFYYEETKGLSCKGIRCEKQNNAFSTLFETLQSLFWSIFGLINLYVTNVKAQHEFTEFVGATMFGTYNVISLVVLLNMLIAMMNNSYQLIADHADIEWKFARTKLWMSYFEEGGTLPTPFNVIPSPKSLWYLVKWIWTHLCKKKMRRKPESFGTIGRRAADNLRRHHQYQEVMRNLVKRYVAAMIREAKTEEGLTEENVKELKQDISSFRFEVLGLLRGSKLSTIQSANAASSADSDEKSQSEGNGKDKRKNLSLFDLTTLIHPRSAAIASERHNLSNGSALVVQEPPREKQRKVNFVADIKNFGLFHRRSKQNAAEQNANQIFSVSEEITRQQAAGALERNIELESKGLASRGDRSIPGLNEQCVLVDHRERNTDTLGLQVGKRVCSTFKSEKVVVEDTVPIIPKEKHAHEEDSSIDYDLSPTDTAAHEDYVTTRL
Chain of Short transient receptor potential channel 6 (Mus musculus) (Q61143 whole entry, looked up): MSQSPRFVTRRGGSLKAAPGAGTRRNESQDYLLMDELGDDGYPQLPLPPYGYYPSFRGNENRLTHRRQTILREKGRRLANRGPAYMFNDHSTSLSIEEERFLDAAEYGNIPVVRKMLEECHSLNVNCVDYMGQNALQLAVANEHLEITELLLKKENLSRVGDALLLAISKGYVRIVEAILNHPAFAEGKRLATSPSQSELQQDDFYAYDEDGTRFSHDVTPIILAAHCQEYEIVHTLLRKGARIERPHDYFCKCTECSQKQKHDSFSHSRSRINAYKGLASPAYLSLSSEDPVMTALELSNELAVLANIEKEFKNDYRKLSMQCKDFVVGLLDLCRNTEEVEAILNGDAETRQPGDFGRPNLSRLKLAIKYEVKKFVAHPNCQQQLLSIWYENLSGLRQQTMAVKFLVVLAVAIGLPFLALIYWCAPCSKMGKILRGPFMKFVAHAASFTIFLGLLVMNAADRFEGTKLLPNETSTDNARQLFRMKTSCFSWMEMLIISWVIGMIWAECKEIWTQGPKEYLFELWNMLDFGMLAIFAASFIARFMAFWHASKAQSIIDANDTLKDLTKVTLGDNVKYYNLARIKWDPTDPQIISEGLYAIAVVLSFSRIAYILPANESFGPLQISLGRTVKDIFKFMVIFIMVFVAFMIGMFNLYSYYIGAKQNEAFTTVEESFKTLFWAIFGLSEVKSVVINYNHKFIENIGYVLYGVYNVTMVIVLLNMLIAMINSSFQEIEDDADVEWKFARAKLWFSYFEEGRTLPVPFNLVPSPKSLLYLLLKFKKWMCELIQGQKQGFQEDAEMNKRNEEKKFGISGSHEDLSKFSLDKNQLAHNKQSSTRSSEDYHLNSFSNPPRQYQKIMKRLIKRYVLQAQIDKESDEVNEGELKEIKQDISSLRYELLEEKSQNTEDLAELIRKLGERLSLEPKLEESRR

CCN1C(=O)c2cccc3c(S(=O)(=O)Nc4ccccc4OC)ccc1c23
inactive: outcome [1] | outcome [2] | outcome [3] | outcome [4] | outcome [5] | outcome [6] | outcome [7] | outcome [8] | outcome [9] | outcome [10] | outcome [11] | outcome [12] | outcome [13] | outcome [14] | outcome [15] | outcome [16]

CCOC(=O)C1(CCc2ccccc2)CCN(Cc2c(O)cccc2OC)CC1
inactive: outcome [2] | outcome [3] | outcome [4] | outcome [5] | outcome [6] | outcome [7] | outcome [8] | outcome [9] | outcome [11] | outcome [12] | outcome [13] | outcome [14] | outcome [15] | outcome [16]
active: activation [1] 83% | activation [10] 92.5%

CCN1CCN(c2c(Cl)cccc2NC(=O)c2ccc3nsnc3c2)CC1
inactive: outcome [2] | outcome [5] | outcome [6] | outcome [7] | outcome [8] | outcome [9] | outcome [10] | outcome [11] | outcome [12] | outcome [13] | outcome [14] | outcome [15] | outcome [16]
active: activation [1] 57% | potentiation [3] 22% | potentiation [4] 14%

CCCN(CCC)CCNC(=S)Nc1ccc2nc3n(c(=O)c2c1)CCCCC3
inactive: outcome [1] | outcome [2] | outcome [3] | outcome [4] | outcome [5] | outcome [6] | outcome [7] | outcome [8] | outcome [9] | outcome [11] | outcome [13] | outcome [14] | outcome [15] | outcome [16]
active: activation [10] 47% | activation [12] 7.78%

COc1ccc(CCN(C)CCC(=O)Nc2c(C)cc(C)cc2C)cc1OC
active: activation [10] 48.5% | activation [12] 58.1%
inactive: outcome [1] | outcome [2] | outcome [3] | outcome [4] | outcome [5] | outcome [6] | outcome [7] | outcome [8] | outcome [9] | outcome [11] | outcome [13] | outcome [14] | outcome [15] | outcome [16]

Fc1ccc(-c2nnc(CN3CCN(c4ncc(C(F)(F)F)cc4Cl)CC3)o2)cc1
inactive: outcome [2] | outcome [3] | outcome [4] | outcome [5] | outcome [6] | outcome [7] | outcome [8] | outcome [9] | outcome [11] | outcome [13] | outcome [14] | outcome [15] | outcome [16]
active: activation [1] 120% | activation [10] 35.5% | activation [12] 23.8%

CCCN(CCC)CCCNC(=O)C1CCC(CNS(=O)(=O)c2cccc3nsnc23)CC1 (stereo not given)
inactive: outcome [3] | outcome [4] | outcome [5] | outcome [6] | outcome [7] | outcome [8] | outcome [9] | outcome [10] | outcome [11] | outcome [13] | outcome [14] | outcome [15] | outcome [16]
active: activation [1] 83% | activation [2] 52% | activation [12] 29.2%

Cc1cccc2cc(C(c3nnnn3Cc3ccccc3)N3CCN(C)CC3)c(=O)[nH]c12 (stereo not given)
inactive: outcome [2] | outcome [3] | outcome [4] | outcome [5] | outcome [6] | outcome [7] | outcome [8] | outcome [9] | outcome [11] | outcome [12] | outcome [13] | outcome [14] | outcome [15] | outcome [16]
active: activation [1] 118% | activation [10] 29%

CCOc1ccccc1CN1CCNC(=O)C1CC(=O)N(C)CCc1ccccn1 (stereo not given)
active: activation [1] 235% | activation [2] 76% | activation [10] 27% | activation [12] 72.6%
inactive: outcome [3] | outcome [4] | outcome [5] | outcome [6] | outcome [7] | outcome [8] | outcome [9] | outcome [11] | outcome [13] | outcome [14] | outcome [15] | outcome [16]

O=C(C1CCCN(Cc2ccncc2)C1)N1CCc2ccccc2C1 (stereo not given)
active: activation [1] 204% | activation [2] 149% | activation [10] 27.5% | activation [12] 84.2%
inactive: outcome [3] | outcome [4] | outcome [5] | outcome [6] | outcome [7] | outcome [8] | outcome [9] | outcome [11] | outcome [13] | outcome [14] | outcome [15] | outcome [16]

CN(C)C(CNC(C(=O)Nc1ccc(F)cc1)c1ccccc1)c1ccccc1 (stereo not given)
active: activation [1] 126% | activation [2] 68%
inactive: outcome [3] | outcome [4] | outcome [5] | outcome [6] | outcome [7] | outcome [8] | outcome [9] | outcome [10] | outcome [11] | outcome [12] | outcome [13] | outcome [14] | outcome [15] | outcome [16]

CCCc1c(O)nc(SCCN(CCC)CCC)[nH]c1=O
active: activation [1] 96% | activation [12] 12.4% | potentiation [14] 23.3%
inactive: outcome [2] | outcome [3] | outcome [4] | outcome [5] | outcome [6] | outcome [7] | outcome [8] | outcome [9] | outcome [10] | outcome [11] | outcome [13] | outcome [15] | outcome [16]

CC(=O)N1CCc2cc(Br)cc(S(=O)(=O)NCCCN(C)Cc3ccccc3)c21
active: activation [1] 87% | activation [2] 72% | activation [12] 27.8%
inactive: outcome [3] | outcome [4] | outcome [5] | outcome [6] | outcome [7] | outcome [8] | outcome [9] | outcome [10] | outcome [11] | outcome [13] | outcome [14] | outcome [15] | outcome [16]

COC(=O)c1ccc(N2CCN(C)CC2)c(NC(=O)COc2ccccc2)c1
active: activation [1] 86% | activation [12] 12.3%
inactive: outcome [2] | outcome [3] | outcome [4] | outcome [5] | outcome [6] | outcome [7] | outcome [8] | outcome [9] | outcome [10] | outcome [11] | outcome [13] | outcome [14] | outcome [15] | outcome [16]

CC1CC(C)CN(CCCNC(=O)c2nn(C)c3c2CS(=O)(=O)c2ccccc2-3)C1 (stereo not given)
inactive: outcome [3] | outcome [4] | outcome [5] | outcome [6] | outcome [7] | outcome [8] | outcome [9] | outcome [11] | outcome [13] | outcome [14] | outcome [15] | outcome [16]
active: activation [1] 112% | activation [2] 72% | activation [10] 40.5% | activation [12] 43.2%
